Pf Dd2 inh: P. falciparum Dd2 growth inhibitors, primary screen, SYBR Green fluorescence, single dose replicates; 94,000 tested, 2.3% active; 72 h; stronger effect = lower value; activity change, % at 10 µM; AID 1159554, 2015; in the data active means activity change below about -80%; inconclusive means no clear call, values can overlap the other calls
C diff growth: C. difficile growth inhibitors, primary screen, HTS. Clostridium difficile clinical isolate growth, OD600, 24 h; stronger effect = lower value. growth activity, negative = inhibition, % at 16 µg/mL (by protocol). 86,000 tested, 0.25% active. AID 1259249, 2017;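 active means mean growth activity at or below -80% and every replicate also at or below -80%; inconclusive means mean at or below -80% but some replicate above -80%; inactive means mean growth activity above -80%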;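 further: 0% = DMSO wells and -100% = levofloxacin 16 µg/mL wells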
T cruzi growth-1: T. cruzi intracellular proliferation inhibitors, primary screen, cell-based, beta-gal Tulahuen parasites, NIH3T3 host, luminescence. T. cruzi beta-gal in NIH3T3, GalScreen luminescence, 90 h. inhibition, % at 8.34 µM. 77,000 tested, 5.9% active. AID 624255, 2012;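 active means mean inhibition above about 93%, with at least 55% of replicates each passing it, limit read from the data, passing the limit was not always enough; inconclusive means only one of those two conditions holds; inactive means neither condition holds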
T cruzi growth-2: T. cruzi intracellular proliferation inhibitors, confirmation, cell-based, NIH3T3 host, beta-gal parasite, luminescence, cherry-pick. shares compounds with T cruzi growth-1. T. cruzi beta-gal in NIH3T3, GalScreen luminescence, 90 h. inhibition, % at 8.35 µM. 5,600 tested, 72% active;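 active means mean replicate inhibition above about 95% and at least 55% of replicates individually reaching it, limit read from the data; inconclusive means only one of the two criteria is met; inactive means neither criterion is met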
T cruzi growth-3: inhibitors of intracellular T. cruzi replication, confirmation, NIH3T3 host cells, beta-gal parasites, cherry-pick, set 2 | shares compounds with T cruzi growth-1 | T. cruzi beta-gal in NIH3T3, GalScreen luminescence, 90 h | inhibition, % at 2.09 µM | 5,600 tested, 21% active;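 active means mean inhibition above about 95%, with at least 55% of replicates also reaching it, limit read from the data; inconclusive means meets just one of the two conditions; inactive means meets neither condition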;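 further: plate controls were neutral control median for no effect and positive control median for full effect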
3T3 cytotox: cytotoxicity in mouse NIH/3T3 fibroblasts, confirmation, cytotoxicity control for T. cruzi proliferation inhibitor project, cell-based, cherry-pick, single point; shares compounds with T cruzi growth-1; NIH/3T3 viability, CellTiter-Glo ATP luminescence, 90 h; cytotoxicity (signal decrease), % at 8.35 µM; 5,600 tested, 14% active;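 active means mean signal decrease across replicates above about 35% based on untreated-well scatter, with enough replicates individually passing, limit read from the data; inconclusive means no rule stated though some were filed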;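 further: 0% = median of neutral control wells and 100% = median of positive control wells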
3T3 cytotox 2: NIH/3T3 fibroblast cytotoxicity, confirmation, cytotoxicity control, cell-based, cherry-pick, single point, set 2; NIH/3T3 viability, CellTiter-Glo ATP luminescence, 90 h; 5,600 tested, 56% active; shares compounds with T cruzi growth-1; inhibition, % at 24.9 µM;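 active means mean loss of cell viability signal at or above a set limit, and enough replicates individually reaching it; inconclusive means meets only the mean limit or only the replicate share; inactive means meets neither condition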;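 further: 0% = median of neutral control wells and 100% = median of positive control wells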
Numbers without * were called inactive. Hits are enriched below; roughly 6.8% of the tested compounds scored in any of these assays.

Screening O=C(c1cccc(F)c1)N1CCCCN2[C@@H](CO)[C@H](c3ccc(/C=C/c4ccccc4)cc3)[C@@H]2C1 returned Pf Dd2 inh -12, C diff growth -29, T cruzi growth-1 111*, T cruzi growth-2 103*, T cruzi growth-3 93, 3T3 cytotox 45* and 3T3 cytotox 2 103*.
`O=C(c1cccc(F)c1)N1CC(=O)N2[C@H](CO)[C@@H](c3ccc(/C=C/c4ccccc4)cc3)[C@H]2C1` gave Pf Dd2 inh -19 and C diff growth 10.
Screening O=C(c1cccc(F)c1)N1CCCCN2[C@H](CO)[C@H](c3ccc(/C=C/c4ccccc4)cc3)[C@@H]2C1 returned Pf Dd2 inh -73, C diff growth 21, T cruzi growth-1 114*, T cruzi growth-2 100*, T cruzi growth-3 110*, 3T3 cytotox 34 and 3T3 cytotox 2 99*.
For O=C(c1cccc(F)c1)N1CCCCN2[C@H](CO)[C@H](c3ccc(/C=C/c4ccccc4)cc3)[C@H]2C1 the results were Pf Dd2 inh -58, C diff growth 1, T cruzi growth-1 111*, T cruzi growth-2 102*, T cruzi growth-3 81, 3T3 cytotox 91* and 3T3 cytotox 2 104*.
For O=C(c1cccc(F)c1)N1CCCCN2[C@H](CO)[C@@H](c3ccc(/C=C/c4ccccc4)cc3)[C@H]2C1 the results were Pf Dd2 inh -36, C diff growth 32 and T cruzi growth-1 92.
For O=C(c1cccc(F)c1)N1CC(=O)N2[C@@H](CO)[C@H](c3ccc(/C=C/c4ccccc4)cc3)[C@@H]2C1 the results were Pf Dd2 inh -27 and C diff growth 4.
For CC(C)NC(=O)Nc1ccc2c(c1)C(=O)N([C@H](C)CO)C[C@@H](C)[C@@H](CN(C)Cc1ccc(Oc3ccccc3)cc1)O2 the results were Pf Dd2 inh 0 and C diff growth -13.
For CC(C)CC#Cc1cnc2c(c1)C(=O)N([C@@H](C)CO)C[C@H](C)[C@@H](CN(C)C(=O)c1ccccc1F)O2 the results were Pf Dd2 inh -6, C diff growth -8 and T cruzi growth-1 61.
For C[C@@H]1CN([C@H](C)CO)C(=O)c2cc(C#Cc3cccc(F)c3)cnc2O[C@H]1CN(C)C(=O)C1CCOCC1 the results were Pf Dd2 inh -32, C diff growth -4 and T cruzi growth-1 63.
C[C@@H]1CN([C@@H](C)CO)S(=O)(=O)c2ccc(C#Cc3cccc(F)c3)cc2O[C@H]1CN(C)S(=O)(=O)c1ccccc1F was read as Pf Dd2 inh -79, C diff growth 13, T cruzi growth-1 112*, T cruzi growth-2 110*, T cruzi growth-3 inconclusive, 3T3 cytotox 8 and 3T3 cytotox 2 34*.
C[C@@H]1CN([C@@H](C)CO)S(=O)(=O)c2ccc(C#Cc3cccc(F)c3)cc2O[C@@H]1CN(C)C was read as Pf Dd2 inh -51, C diff growth -5 and T cruzi growth-1 -12.
C[C@H](CO)N1C[C@H](C)[C@H](CN(C)S(=O)(=O)c2ccccc2F)Oc2cc(C#Cc3cccc(F)c3)ccc2S1(=O)=O was read as Pf Dd2 inh -16, C diff growth 25, T cruzi growth-1 109*, T cruzi growth-2 103*, T cruzi growth-3 43, 3T3 cytotox 17 and 3T3 cytotox 2 11.
`C[C@@H]1CN([C@H](C)CO)S(=O)(=O)c2ccc(C#Cc3cccc(F)c3)cc2O[C@H]1CN(C)C` gave Pf Dd2 inh -6, C diff growth 14 and T cruzi growth-1 67.
`C[C@H](CO)N1C[C@H](C)[C@H](CN(C)C)Oc2cc(C#Cc3cccc(F)c3)ccc2S1(=O)=O` gave Pf Dd2 inh -56, C diff growth 7 and T cruzi growth-1 -42.
Screening C[C@@H]1CN([C@H](C)CO)S(=O)(=O)c2ccc(C#Cc3cccc(F)c3)cc2O[C@H]1CN(C)S(=O)(=O)c1ccccc1F returned Pf Dd2 inh -76, C diff growth 3, T cruzi growth-1 111*, T cruzi growth-2 109*, T cruzi growth-3 106*, 3T3 cytotox 32 and 3T3 cytotox 2 35*.
Screening CO[C@H]1CN(C)C(=O)c2ccc(NC(=O)c3ccc(F)cc3)cc2OC[C@@H](C)N(C)C[C@H]1C returned Pf Dd2 inh 8, C diff growth 0 and T cruzi growth-1 -10.
For CCCNC(=O)N1CC2(CN(Cc3ccc(OC)cc3)C2)c2c(n(C)c3cc(OC)ccc23)[C@@H]1CO the results were Pf Dd2 inh -28 and C diff growth -26.
COc1ccc2c3c(n(C)c2c1)[C@@H](CO)N(C(=O)CC1CC1)CC31CCN(C(=O)CC2CC2)CC1 was read as Pf Dd2 inh -51 and C diff growth 1.
Screening CO[C@@H]1CN(C)C(=O)c2ccc(NS(=O)(=O)CC(F)(F)F)cc2OC[C@@H](C)N(C(=O)c2ccc3c(c2)OCO3)C[C@@H]1C returned Pf Dd2 inh 20, C diff growth 0 and T cruzi growth-1 -24.
Screening C[C@@H]1CCCCO[C@H](CN(C)C(=O)Nc2ccccc2)[C@H](C)CN([C@H](C)CO)C(=O)c2cc(NC(=O)Cc3ccccc3)ccc2O1 returned Pf Dd2 inh -68 and T cruzi growth-1 29.
Screening C[C@H](CO)N1C[C@H](C)[C@H](CN(C)C(=O)Nc2ccc(F)cc2)OCCCC[C@H](C)Oc2ccc(NC(=O)Cc3ccccc3)cc2C1=O returned Pf Dd2 inh 4, C diff growth -1, T cruzi growth-1 104*, T cruzi growth-2 101*, T cruzi growth-3 40, 3T3 cytotox -21 and 3T3 cytotox 2 6.
For C[C@@H]1CN([C@H](C)CO)C(=O)c2cc(NC(=O)c3ccccc3)ccc2O[C@@H](C)CCCCO[C@H]1CN(C)C(=O)Nc1ccc(C(F)(F)F)cc1 the results were Pf Dd2 inh -18, C diff growth -4 and T cruzi growth-1 71.
`C[C@@H]1CCCCO[C@H](CN(C)C(=O)Nc2ccc(C(F)(F)F)cc2)[C@@H](C)CN([C@@H](C)CO)C(=O)c2cc(NC(=O)Cc3ccccc3)ccc2O1` gave Pf Dd2 inh -89*, C diff growth -2, T cruzi growth-1 inconclusive, T cruzi growth-2 101*, T cruzi growth-3 114*, 3T3 cytotox 2 and 3T3 cytotox 2 inconclusive.
